From the supplement of paper PMC10849652
About 7,900 targets were measured; listed, in parts, are those with a hit and a random draw of the rest. About 0.6% of all pairs of compound and target were hits.

Assays:
Assay in all cases: log2 fold change, soluble protein after heating vs DMSO (PISA); higher = thermal stabilisation; K562 cells, 10 uM, 30 min; active = over 0.2 and 3.5 SD of the protein, either way, in both replicates (recomputed)
[1] = compound: C1=CC=C(C=C1)[C@H](COC2=CC3=C(C=C2)NC(=O)N3)NC(=O)C4=CC=CN(C4=O)CC5=CC(=C(C=C5)F)F
Summary of the method: (§1)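 For each measurement, 10 μM compound was applied for 30 min to K562 cells at 2×10^6 cells/mL. Aliquots were heated for 3 min across 48°C-58°C, pooled, and extracted in PBS with 0.5% NP-40 at 4°C; the supernatant after 21,000xg for 90 min was soluble protein. This was quantified by TMTpro 16plex LC-MS/MS with channel sums equalised, and thermal stability was reported relative to control samples from duplicates, on a log2 fold-change scale.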

[2] = compound: CC1=C(SC2=C1C(=N[C@H](C3=NN=C(N32)C)CC(=O)N)C4=CC=C(C=C4)Cl)C
Summary of the method: as §1

[3] = compound: CC1=C2C(=CC=C1)N=C(N(C2=O)C3=CC=CC=C3C)CN4C=NC5=C(N=CN=C54)N
Summary of the method: as §1

[4] = compound: Cc1sc2c(c1C)C(c1ccc(Cl)cc1)=N[C@@H](CC(=O)OC(C)(C)C)c1nnc(C)n1-2
Summary of the method: as §1

[5] = compound: c1ccc([C@@H]2C[C@H]2NC2CCNCC2)cc1
Summary of the method: as §1

Measured: log2 fold change

MRPS18B (UniProt Q9Y676)
inactive: [1] -0.055 | [2] -0.113 | [3] -0.041 | [4] 0.127 | [5] -0.078

MRPS21 (UniProt P82921)
inactive: [1] -0.238 | [2] 0.032 | [3] 0.013 | [4] 0.116 | [5] -0.016

MNAT1 (UniProt P51948)
Sequence of UniProt P51948 (P51948 whole entry, looked up): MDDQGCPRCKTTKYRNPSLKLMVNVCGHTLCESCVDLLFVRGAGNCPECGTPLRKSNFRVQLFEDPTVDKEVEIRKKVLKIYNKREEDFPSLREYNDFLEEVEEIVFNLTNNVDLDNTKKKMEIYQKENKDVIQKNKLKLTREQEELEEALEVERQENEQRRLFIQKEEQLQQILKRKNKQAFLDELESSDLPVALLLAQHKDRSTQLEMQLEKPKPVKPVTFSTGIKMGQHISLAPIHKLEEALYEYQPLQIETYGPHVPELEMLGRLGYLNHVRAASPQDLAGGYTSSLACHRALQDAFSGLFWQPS
inactive: [1] 0.011 | [2] 0.088 | [3] 0.005 | [4] 0.033 | [5] 0.068

MT-ND2 (UniProt P03891)
inactive: [1] 0.023 | [2] 0.123 | [3] -0.118 | [4] -0.03 | [5] -0.003

MRPS9 (UniProt P82933)
inactive: [1] -0.001 | [2] 0.008 | [3] -0.025 | [4] 0.034 | [5] 0.025

ORC3 isoform 2 (UniProt Q9UBD5)
Sequence of UniProt Q9UBD5 (Q9UBD5 whole entry, looked up): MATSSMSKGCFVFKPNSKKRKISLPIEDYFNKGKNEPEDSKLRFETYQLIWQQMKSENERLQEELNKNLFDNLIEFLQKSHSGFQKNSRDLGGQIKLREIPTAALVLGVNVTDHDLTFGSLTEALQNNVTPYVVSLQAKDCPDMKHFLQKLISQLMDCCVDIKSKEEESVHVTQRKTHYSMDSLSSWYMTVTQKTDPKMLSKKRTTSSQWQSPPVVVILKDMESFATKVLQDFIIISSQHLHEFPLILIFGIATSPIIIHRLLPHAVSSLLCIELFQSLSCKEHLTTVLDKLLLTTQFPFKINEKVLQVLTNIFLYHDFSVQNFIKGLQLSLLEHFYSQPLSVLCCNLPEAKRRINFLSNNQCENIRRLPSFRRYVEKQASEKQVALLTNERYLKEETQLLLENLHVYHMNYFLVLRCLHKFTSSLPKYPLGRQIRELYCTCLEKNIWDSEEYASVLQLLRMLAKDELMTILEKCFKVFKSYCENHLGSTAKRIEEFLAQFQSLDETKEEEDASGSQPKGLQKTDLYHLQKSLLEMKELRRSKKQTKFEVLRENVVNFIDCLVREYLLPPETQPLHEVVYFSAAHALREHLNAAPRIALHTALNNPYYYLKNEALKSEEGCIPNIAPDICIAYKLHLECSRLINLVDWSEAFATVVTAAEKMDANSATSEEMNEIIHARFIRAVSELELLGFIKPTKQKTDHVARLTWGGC
inactive: [1] -0.098 | [2] 0.032 | [3] 0.107 | [4] 0.013 | [5] -0.079

MRPS2 (UniProt Q9Y399)
inactive: [1] -0.084 | [2] 0.147 | [3] -0.042 | [4] 0.079 | [5] 0.003

NMT1 (UniProt P30419)
inactive: [1] 0 | [2] 0.032 | [3] -0.001 | [4] 0.076 | [5] -0.018

P4HA2 (UniProt O15460)
Sequence of UniProt O15460 (O15460 whole entry, looked up): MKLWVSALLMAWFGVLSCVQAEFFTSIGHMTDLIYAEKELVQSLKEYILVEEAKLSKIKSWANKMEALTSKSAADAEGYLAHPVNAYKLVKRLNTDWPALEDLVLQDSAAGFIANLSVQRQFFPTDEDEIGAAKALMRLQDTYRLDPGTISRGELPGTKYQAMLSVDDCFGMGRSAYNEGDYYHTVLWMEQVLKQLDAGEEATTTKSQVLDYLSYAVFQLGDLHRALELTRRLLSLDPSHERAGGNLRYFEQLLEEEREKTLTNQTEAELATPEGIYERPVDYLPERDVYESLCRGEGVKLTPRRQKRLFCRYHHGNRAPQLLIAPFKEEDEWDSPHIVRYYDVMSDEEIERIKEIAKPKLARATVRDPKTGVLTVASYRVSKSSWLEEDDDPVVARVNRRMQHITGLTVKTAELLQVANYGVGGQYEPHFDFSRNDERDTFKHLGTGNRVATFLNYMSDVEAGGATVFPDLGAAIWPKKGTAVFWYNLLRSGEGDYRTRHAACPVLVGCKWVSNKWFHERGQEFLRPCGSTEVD
inactive: [1] 0.006 | [2] -0.033 | [3] -0.014 | [4] -0.007 | [5] -0.043

OXA1L (UniProt Q15070)
inactive: [1] 0.014 | [2] -0.01 | [3] 0.018 | [4] 0 | [5] 0.009

NFATC3 (UniProt Q12968)
inactive: [1] -0.03 | [2] 0.081 | [3] 0.12 | [4] 0.16 | [5] 0.065

NDUFS4 (UniProt O43181)
Sequence of UniProt O43181 (O43181 whole entry, looked up): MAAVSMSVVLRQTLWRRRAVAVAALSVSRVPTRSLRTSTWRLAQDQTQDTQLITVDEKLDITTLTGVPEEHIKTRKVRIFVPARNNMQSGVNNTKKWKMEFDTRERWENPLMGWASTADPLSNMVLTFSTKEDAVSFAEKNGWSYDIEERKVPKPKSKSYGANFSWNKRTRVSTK
inactive: [1] 0.078 | [2] -0.04 | [3] -0.096 | [4] 0.093 | [5] 0.086

NFE2 (UniProt Q16621)
inactive: [1] 0.054 | [2] -0.004 | [3] 0.12 | [4] 0.087 | [5] 0.145

NUP210 (UniProt Q8TEM1)
Sequence of UniProt Q8TEM1 (Q8TEM1 whole entry, looked up): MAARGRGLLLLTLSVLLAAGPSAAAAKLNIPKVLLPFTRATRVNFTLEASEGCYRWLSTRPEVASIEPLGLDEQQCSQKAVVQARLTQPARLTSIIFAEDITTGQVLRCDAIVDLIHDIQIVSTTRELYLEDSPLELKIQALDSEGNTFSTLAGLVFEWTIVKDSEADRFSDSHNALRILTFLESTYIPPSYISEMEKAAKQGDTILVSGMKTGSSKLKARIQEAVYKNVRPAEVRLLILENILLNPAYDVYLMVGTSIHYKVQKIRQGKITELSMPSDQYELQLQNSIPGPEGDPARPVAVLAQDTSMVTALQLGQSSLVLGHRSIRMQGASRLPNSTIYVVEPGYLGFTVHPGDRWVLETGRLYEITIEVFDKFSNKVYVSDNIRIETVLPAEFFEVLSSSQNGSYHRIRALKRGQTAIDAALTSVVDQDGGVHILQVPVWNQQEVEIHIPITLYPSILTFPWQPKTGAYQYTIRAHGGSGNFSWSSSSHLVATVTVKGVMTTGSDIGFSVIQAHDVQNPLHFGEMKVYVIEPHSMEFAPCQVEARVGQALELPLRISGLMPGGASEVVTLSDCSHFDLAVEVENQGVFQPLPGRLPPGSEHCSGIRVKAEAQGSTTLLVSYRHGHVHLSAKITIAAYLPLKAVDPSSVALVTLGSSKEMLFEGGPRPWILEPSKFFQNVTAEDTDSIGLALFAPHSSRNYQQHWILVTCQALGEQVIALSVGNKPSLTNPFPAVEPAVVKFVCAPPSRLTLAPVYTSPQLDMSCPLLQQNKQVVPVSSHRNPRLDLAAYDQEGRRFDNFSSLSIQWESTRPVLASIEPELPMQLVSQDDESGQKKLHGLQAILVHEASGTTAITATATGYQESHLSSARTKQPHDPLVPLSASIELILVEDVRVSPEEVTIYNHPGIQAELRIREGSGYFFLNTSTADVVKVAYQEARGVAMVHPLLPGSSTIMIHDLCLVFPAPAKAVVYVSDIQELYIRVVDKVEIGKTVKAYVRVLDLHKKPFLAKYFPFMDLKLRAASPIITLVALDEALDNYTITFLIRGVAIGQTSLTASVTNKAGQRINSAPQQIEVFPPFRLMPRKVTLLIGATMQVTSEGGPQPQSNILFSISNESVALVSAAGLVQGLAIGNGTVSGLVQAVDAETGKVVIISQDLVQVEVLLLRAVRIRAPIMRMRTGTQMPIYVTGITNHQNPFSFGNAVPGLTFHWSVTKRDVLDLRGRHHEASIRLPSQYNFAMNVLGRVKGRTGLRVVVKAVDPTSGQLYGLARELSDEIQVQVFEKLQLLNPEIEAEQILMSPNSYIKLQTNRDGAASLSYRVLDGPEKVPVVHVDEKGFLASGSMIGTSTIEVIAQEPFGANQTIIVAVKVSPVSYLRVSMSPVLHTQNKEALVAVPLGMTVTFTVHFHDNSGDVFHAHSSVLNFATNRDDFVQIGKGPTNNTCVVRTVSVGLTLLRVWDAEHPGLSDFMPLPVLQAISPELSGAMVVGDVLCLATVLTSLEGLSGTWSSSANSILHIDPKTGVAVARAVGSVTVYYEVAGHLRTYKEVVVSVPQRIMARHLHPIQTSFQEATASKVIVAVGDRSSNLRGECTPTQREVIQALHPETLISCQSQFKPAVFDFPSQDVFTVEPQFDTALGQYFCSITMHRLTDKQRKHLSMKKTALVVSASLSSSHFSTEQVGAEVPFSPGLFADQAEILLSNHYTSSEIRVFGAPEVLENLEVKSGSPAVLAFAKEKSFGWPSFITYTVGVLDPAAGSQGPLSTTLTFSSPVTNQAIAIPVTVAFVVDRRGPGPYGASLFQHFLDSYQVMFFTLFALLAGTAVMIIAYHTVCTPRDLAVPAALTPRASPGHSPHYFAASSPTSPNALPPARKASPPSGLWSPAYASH
inactive: [1] -0.083 | [2] 0.059 | [3] 0.037 | [4] -0.013 | [5] -0.028

MRPS6 (UniProt P82932)
inactive: [1] -0.084 | [2] 0.012 | [3] 0.052 | [4] 0.052 | [5] -0.022

NBN (UniProt O60934)
Sequence of UniProt O60934 (O60934 whole entry, looked up): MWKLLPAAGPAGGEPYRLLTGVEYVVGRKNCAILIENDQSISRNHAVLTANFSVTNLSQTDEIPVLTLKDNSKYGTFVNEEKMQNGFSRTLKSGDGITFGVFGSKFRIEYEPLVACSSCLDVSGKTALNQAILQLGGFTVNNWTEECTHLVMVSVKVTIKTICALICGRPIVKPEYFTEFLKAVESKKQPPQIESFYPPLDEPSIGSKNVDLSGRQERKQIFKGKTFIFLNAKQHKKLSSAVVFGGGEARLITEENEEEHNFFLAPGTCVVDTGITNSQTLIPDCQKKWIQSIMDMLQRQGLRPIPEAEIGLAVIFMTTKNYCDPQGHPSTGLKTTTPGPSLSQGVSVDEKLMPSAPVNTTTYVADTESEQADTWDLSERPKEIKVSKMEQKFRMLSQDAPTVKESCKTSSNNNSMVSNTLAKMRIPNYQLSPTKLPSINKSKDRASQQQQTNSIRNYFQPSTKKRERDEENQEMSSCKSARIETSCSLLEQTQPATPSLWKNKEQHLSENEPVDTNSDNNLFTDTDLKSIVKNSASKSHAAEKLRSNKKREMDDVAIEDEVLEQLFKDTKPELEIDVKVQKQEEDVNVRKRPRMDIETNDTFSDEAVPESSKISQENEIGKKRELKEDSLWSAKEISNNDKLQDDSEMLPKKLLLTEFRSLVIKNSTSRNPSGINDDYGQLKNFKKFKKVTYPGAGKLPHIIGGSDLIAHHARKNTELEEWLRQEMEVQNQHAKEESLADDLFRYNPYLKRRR
inactive: [1] 0.002 | [2] 0.032 | [3] 0.036 | [4] -0.004 | [5] -0.001

MYH16 (UniProt Q9H6N6)
inactive: [1] -0.164 | [2] -0.042 | [3] -0.142 | [4] 0.069 | [5] -0.034

NEK3 (UniProt P51956)
inactive: [2] 0.204 | [3] 0.053 | [4] -0.032 | [5] -0.094

NUDT7 (UniProt P0C024)
inactive: [1] -0.077 | [4] -0.047

MSANTD2 (UniProt Q6P1R3)
inactive: [3] 0.06 | [4] 0.028

NDUFA9 (UniProt Q16795)
Sequence of UniProt Q16795 (Q16795 whole entry, looked up): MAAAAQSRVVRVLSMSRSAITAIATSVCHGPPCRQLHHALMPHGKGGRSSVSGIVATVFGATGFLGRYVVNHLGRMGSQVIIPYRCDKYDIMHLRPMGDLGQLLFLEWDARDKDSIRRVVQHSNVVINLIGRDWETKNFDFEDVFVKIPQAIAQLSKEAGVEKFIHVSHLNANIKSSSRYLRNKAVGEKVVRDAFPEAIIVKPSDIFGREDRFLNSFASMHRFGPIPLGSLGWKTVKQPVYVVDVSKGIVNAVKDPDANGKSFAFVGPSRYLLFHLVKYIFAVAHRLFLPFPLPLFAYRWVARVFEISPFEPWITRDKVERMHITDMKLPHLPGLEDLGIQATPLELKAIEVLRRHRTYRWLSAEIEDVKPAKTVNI
inactive: [1] -0.005 | [2] 0.075 | [3] 0.078 | [4] -0.014 | [5] -0.054

NECTIN2 isoform 2 (UniProt Q92692)
inactive: [1] 0.179 | [3] -0.03

MRPL47 (UniProt Q9HD33)
inactive: [1] 0.042 | [2] -0.108 | [3] -0.131 | [4] 0.087 | [5] -0.01

NMNAT1 (UniProt Q9HAN9)
Sequence of UniProt Q9HAN9 (Q9HAN9 whole entry, looked up): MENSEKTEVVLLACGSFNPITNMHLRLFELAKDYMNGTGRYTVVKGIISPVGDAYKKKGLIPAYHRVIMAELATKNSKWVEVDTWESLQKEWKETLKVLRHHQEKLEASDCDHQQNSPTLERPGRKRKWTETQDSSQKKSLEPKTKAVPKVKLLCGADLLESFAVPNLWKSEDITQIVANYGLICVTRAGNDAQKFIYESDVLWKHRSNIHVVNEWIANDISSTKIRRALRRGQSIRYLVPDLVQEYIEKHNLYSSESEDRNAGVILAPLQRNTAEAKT
inactive: [1] 0.1 | [2] -0.055 | [3] -0.088 | [4] 0.304 | [5] 0.02

PAFAH1B2 (UniProt P68402)
inactive: [1] -0.042 | [2] -0.078 | [3] 0.078 | [4] 0.004 | [5] 0.082

OSBPL2 (UniProt Q9H1P3)
inactive: [2] -0.583 | [5] -0.09
